Laboratory results from ChEMBL document CHEMBL3988442, “University of Dundee, Small-Polar-MMV Screening Library” (2021).
For some of these results: Entries with a potency or affinity are not part of this list.

Tests used:
Design in all cases: scale not given: direction of the effect not stated beside the values
[1] = target: Protein translocase subunit SecA (Escherichia coli (strain K12)) (UniProt P10408); test: Assay to Identify E. coli SecA ATPase Inhibitors; assay type: functional; settings: 30 µM
[2] = target: T1, Ubiquitin-activating enzyme e1, putative (Leishmania donovani (strain BPK282A1)) (UniProt E9BSI1); test: Leishmania donovani Ubiquitin Activating Enzyme (LdE1); assay type: functional; settings: 30 µM
T1 sequence (whole entry): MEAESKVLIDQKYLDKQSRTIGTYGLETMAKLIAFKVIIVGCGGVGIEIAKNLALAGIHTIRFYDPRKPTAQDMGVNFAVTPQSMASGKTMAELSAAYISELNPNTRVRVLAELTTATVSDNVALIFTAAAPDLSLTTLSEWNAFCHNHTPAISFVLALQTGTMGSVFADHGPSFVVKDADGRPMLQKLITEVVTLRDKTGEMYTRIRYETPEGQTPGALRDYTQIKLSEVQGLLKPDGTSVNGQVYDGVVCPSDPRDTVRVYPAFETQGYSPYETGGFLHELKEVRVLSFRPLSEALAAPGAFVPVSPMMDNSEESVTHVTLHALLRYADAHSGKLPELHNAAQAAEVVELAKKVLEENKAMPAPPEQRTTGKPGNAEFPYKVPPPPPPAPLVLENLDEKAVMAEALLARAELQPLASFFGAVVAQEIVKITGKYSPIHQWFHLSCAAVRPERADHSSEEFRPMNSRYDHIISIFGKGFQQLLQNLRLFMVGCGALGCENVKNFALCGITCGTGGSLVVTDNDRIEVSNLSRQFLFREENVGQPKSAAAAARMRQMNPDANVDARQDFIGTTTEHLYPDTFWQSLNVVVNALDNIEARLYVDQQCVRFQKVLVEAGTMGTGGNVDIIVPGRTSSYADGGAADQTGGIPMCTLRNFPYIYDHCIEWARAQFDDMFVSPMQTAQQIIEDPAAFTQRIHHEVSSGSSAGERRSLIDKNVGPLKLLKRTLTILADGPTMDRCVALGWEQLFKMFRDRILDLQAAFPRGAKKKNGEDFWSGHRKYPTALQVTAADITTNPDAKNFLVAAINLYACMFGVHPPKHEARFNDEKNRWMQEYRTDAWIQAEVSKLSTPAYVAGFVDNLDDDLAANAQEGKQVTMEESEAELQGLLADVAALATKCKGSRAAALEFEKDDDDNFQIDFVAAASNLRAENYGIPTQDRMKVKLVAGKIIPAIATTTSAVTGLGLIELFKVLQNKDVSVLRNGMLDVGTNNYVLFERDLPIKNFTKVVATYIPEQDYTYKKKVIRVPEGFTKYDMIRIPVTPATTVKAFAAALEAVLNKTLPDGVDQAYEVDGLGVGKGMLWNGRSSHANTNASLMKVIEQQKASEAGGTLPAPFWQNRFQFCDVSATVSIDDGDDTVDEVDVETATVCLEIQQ

[3] = target: AMP-activated protein kinase, AMPK (Homo sapiens) (UniProt P54646+O43741+P54619+Q9UGJ0+Q9Y478+Q13131+Q9UGI9); test: AMP-dependent Kinase enzyme assay. An in vitro enzyme assay that detects ADP turnover that is directly proportional to AMPK activity. This uses naive AMPK that is activated during the assay with MK-8722; assay type: functional; settings: 30 µM
[4] = target: Sialic acid-binding Ig-like lectin 9 (Homo sapiens) (UniProt Q9Y336); test: Hs-Siglec9 ALPHAscreen SOP 20170721; settings: 10 µM
Trypanosoma cruzi = test: Trypanosoma cruzi phosphomannomutase and mannose-1-phosphate guanylyltransferase assay; assay type: functional; settings: 10 µM
[5] = target: T2, Arginase-2, mitochondrial (Homo sapiens) (UniProt P78540); test: in vitro enzyme assay to detect the production of urea directly proportional to the activity of Arginase II; assay type: functional; settings: 33.3 µM; also: in the data most compounds retested in dose-response had high values
T2 sequence (whole entry): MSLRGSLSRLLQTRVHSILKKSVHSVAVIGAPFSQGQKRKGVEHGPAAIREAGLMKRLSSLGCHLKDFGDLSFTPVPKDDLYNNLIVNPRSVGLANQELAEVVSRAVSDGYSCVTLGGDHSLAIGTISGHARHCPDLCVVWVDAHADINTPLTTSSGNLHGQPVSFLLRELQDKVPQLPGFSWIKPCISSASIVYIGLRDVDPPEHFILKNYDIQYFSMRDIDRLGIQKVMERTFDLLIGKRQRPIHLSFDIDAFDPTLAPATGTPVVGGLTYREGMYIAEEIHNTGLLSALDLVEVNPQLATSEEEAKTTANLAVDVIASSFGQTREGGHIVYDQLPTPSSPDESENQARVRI

[6] = target: T3, Proteasome subunit beta (Trypanosoma cruzi) (UniProt O96673); test: Trypanosoma cruzi proteasome chymotrypsin-like activity (TcProtChymo) assay.; also: in the data most compounds retested in dose-response had high values; assay type: functional; settings: 9.37 µM
T3 sequence (whole entry): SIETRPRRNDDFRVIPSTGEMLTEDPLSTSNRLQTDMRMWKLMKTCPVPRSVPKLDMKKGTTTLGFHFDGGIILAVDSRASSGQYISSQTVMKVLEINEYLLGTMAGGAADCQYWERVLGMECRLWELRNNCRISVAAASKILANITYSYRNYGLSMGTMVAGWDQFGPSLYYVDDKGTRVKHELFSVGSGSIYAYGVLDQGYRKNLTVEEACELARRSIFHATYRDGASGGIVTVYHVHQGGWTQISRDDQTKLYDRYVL

Homo sapiens = organism: Homo sapiens; test: To identify inhibition of the IFN signalling (Jak-Stat) pathway via expression of an eGFP reporter gene under the control of an IFN-stimulated response element (ISRE) containing MxA promoter.; assay type: functional; settings: 30 µM
[7] = target: T4, Tyrosyl-tRNA synthetase, putative (Trypanosoma cruzi (strain CL Brener)) (UniProt Q4DSP6); test: Trypanosoma cruzi tyrosyl tRNA synthetase (TcYRS) _High Tyrosine SOP; assay type: functional; settings: 30 µM; also: in the data most compounds retested in dose-response had high values
T4 sequence (whole entry): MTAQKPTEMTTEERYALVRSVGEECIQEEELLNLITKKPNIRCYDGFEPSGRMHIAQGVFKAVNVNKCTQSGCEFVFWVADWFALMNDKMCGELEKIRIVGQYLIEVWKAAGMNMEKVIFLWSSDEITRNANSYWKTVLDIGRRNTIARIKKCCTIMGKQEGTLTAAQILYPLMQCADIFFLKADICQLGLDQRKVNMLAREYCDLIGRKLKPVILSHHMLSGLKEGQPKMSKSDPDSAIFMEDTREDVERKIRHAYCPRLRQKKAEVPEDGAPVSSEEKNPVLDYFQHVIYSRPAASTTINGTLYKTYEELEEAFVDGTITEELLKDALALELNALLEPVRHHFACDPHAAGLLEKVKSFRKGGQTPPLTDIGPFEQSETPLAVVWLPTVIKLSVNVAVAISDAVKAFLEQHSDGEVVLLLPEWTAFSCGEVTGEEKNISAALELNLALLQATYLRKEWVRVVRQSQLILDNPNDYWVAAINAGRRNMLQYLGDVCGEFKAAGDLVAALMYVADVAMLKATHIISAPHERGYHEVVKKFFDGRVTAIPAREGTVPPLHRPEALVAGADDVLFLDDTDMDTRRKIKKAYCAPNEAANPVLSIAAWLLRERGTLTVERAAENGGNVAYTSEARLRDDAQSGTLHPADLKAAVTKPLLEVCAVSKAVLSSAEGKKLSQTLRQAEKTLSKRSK

[8] = target: T4, Tyrosyl-tRNA synthetase, putative (Trypanosoma cruzi (strain CL Brener)); test: Trypanosoma cruzi tyrosyl tRNA synthetase (TcYRS) SOP; assay type: functional; settings: 30 µM
[9] = target: Chromo domain-containing protein 1 (Saccharomyces cerevisiae (strain ATCC 204508 / S288c) (Baker's yeast)) (UniProt P32657); test: ScCHD-1 Enzyme Inhibition Assay; assay type: functional; settings: 30 µM; also: in the data most compounds retested in dose-response had high values
Chain of Chromo domain-containing protein 1 (Saccharomyces cerevisiae (strain ATCC 204508 / S288c) (Baker's yeast)) (P32657 whole entry, the tested form may be a part): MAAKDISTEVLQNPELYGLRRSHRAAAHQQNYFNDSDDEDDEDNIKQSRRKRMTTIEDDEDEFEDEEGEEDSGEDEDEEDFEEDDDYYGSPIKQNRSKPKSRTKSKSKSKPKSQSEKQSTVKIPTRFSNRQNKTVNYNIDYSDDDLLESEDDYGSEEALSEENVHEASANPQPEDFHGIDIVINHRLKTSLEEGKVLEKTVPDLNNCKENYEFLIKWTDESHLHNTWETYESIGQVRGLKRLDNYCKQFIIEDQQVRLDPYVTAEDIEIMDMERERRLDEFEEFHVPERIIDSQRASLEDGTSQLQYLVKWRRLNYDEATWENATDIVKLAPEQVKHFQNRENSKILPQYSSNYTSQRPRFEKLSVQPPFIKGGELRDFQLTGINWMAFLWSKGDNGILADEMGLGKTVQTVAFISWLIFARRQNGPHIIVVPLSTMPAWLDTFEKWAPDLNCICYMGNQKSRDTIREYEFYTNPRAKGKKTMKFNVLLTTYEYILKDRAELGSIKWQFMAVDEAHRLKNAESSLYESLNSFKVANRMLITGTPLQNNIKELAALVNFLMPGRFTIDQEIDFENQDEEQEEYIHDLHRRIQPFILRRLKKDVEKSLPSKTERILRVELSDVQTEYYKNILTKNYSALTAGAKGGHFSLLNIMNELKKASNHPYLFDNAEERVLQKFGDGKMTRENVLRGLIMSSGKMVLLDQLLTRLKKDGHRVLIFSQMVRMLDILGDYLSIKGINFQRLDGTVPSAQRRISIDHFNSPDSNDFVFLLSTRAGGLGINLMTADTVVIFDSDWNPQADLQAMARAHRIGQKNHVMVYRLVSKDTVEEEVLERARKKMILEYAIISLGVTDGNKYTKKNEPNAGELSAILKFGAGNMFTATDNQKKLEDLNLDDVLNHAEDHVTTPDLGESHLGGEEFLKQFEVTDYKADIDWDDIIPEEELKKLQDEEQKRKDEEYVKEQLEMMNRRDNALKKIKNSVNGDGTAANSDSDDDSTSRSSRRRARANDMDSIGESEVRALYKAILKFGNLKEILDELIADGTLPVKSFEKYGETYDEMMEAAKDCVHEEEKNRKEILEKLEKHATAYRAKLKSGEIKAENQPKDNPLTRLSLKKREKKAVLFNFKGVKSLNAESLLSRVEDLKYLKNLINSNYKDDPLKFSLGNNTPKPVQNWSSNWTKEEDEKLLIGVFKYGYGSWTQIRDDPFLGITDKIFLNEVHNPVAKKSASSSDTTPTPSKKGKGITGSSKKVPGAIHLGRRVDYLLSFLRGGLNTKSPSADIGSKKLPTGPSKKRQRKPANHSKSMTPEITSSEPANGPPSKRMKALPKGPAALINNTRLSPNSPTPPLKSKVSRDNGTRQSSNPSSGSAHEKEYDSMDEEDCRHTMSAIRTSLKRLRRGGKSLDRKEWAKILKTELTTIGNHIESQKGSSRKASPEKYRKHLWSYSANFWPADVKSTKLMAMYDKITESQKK

Chain of Protein translocase subunit SecA (Escherichia coli (strain K12)) (P10408 whole entry): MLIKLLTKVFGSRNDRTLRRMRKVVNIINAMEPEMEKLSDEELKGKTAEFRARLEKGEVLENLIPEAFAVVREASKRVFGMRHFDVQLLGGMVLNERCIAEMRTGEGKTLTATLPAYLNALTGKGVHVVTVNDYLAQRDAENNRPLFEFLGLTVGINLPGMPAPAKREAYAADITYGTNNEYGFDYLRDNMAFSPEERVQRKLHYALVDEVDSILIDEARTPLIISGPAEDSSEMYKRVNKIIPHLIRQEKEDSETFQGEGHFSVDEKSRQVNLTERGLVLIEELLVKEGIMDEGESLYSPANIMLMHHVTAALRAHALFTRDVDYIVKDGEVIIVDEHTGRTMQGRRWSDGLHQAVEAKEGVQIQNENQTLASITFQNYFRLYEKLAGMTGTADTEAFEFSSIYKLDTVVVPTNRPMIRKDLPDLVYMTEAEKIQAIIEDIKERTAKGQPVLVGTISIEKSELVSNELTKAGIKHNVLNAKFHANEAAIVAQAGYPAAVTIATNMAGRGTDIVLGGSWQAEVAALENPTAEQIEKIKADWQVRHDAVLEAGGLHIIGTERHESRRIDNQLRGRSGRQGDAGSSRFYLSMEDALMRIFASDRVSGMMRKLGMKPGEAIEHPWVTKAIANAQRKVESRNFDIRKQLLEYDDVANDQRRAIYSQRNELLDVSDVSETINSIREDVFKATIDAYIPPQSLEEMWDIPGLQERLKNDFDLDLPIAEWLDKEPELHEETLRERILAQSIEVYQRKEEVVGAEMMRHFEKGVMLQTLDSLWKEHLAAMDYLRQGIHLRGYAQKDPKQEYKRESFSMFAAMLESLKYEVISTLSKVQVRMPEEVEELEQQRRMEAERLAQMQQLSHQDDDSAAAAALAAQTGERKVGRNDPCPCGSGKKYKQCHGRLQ
Chain of Sialic acid-binding Ig-like lectin 9 (Homo sapiens) (Q9Y336 whole entry): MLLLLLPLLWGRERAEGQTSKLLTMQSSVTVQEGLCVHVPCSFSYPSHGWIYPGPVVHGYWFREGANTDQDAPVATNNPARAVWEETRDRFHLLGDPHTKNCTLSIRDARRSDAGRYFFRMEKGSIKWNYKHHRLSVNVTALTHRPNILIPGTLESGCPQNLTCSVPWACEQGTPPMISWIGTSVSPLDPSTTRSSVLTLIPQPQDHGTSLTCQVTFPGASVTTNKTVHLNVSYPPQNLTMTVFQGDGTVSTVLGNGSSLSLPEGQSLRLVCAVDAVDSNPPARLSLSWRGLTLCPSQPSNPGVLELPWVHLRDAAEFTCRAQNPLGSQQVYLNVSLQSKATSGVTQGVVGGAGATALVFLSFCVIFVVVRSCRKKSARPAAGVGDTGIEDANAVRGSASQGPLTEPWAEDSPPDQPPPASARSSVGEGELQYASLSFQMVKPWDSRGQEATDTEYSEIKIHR

SMILES | Percent Effect [1] [%] | Percent Effect [2] [%] | Percent Effect [3] [%] | Percent Effect [4] [%] | Percent Effect (Trypanosoma cruzi) [%] | Percent Effect [5] [%] | Percent Effect [6] [%] | Percent Effect (Homo sapiens) [%] | Percent Effect [7] [%] | Percent Effect [8] [%] | Percent Effect [9] [%]
CCn1cc2c(n1)CN(Cc1ccoc1)CC2COCC1CC1 (stereo not given) | -5.08 | -10.8 | -0.58 | 2.38 | 6.64 | -1.67 | 7.69 | -8.7 | 11.9 | 8.54 | -4.61
CCn1ccnc1CN1CCOC(CNc2cccnn2)C1 (stereo not given) | -0.964 | 18.2 | -6.06 | 5.48 | 1.5 | 2.85 | 16.4 | 17.5 | 4.85 | 19.5 | -8.74
CN(Cc1ncc(C(C)(C)C)o1)C1CCCN(c2cccnn2)C1 (stereo not given) | -2.8 | 15.2 | -7.54 | -5.13 | 3.49 | 2.66 | 13.2 | 2.64 | 12.3 | 16.5 | -3.04
CN(C(=O)CCNC(=O)NC1CCCCC1)c1ccccc1 | -3.57 | 21.1 | -2.45 | -10.2 | 3.21 | -1.18 | 14.3 | 8.02 | 3.19 | 13 | -0.404
CS(=O)(=O)N1CCOC2(CCCN(c3cnccn3)C2)C1 (stereo not given) | -3.81 | 0 | -1.28 | -4.89 | -2.83 | 1.74 | 6.09 | 1.81 | 1.07 | 1.24 | 0.866
